Assay results as given in PubChem BioAssay AID1159580 (chemical genetic matrix, 2015).
In all, about 5,500 compounds went through this assay and about 2,000 (36%) were called active. Another 18% or so got no clear call; they are omitted. Rule as the data show it: active = normalized growth mostly below about 0.91 (no sharp cut-off); inconclusive = no clear call, values can overlap the other calls; inactive = mostly above about 0.92. Some of the results follow.

Experiment: chemical genetic growth profiling, strain panel (AID 1159580);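 also: tested at 20 µM; growth read once vehicle control cultures reached saturation at 30 °C; 1 = growth at the plate median or of vehicle wells; lower values mean less growth of the strain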
Conditions: growth OD
[1] = S. cerevisiae deletion strains, locus YHR030C, strain SLT2, active compounds read low

Measured: normalized growth

O=C(Oc1ccc(C(F)(F)F)cc1[N+](=O)[O-])c1cccc(Cl)c1
inactive: S. cerevisiae deletion strains, locus YBL105C, strain PKC1, active compounds read low 0.953 | S. cerevisiae deletion strains, locus YBR135W, strain CKS1, active compounds read low 0.936 | S. cerevisiae deletion strains, locus YBR160W, strain CDC28, active compounds read low 0.944 | S. cerevisiae deletion strains, locus YDL017W, strain CDC7, active compounds read low 0.947 | S. cerevisiae deletion strains, locus YDL028C, strain MPS1, active compounds read low 0.941 | S. cerevisiae deletion strains, locus YDL108W, strain KIN28, active compounds read low 0.936 | S. cerevisiae deletion strains, locus YDL132W, strain cdc53, active compounds read low 0.911 | S. cerevisiae deletion strains, locus YDL214C, strain PRR2, active compounds read low 0.746 | S. cerevisiae deletion strains, locus YDR052C, strain DBF4, active compounds read low 0.944 | S. cerevisiae deletion strains, locus YFL029C, strain CAK1, active compounds read low 0.923 | S. cerevisiae deletion strains, locus YFR003C, strain YPI1, active compounds read low 0.944 | S. cerevisiae deletion strains, locus YFR028C, strain CDC14, active compounds read low 0.938 | S. cerevisiae deletion strains, locus YIL147C, strain SLN1, active compounds read low 0.947 | S. cerevisiae deletion strains, locus YKL203C, strain TOR2, active compounds read low 0.712 | S. cerevisiae deletion strains, locus YMR001C, strain CDC5, active compounds read low 0.943 | S. cerevisiae deletion strains, locus YMR277W, strain FCP1, active compounds read low 0.948 | S. cerevisiae deletion strains, locus YNL006W, strain LST8, active compounds read low 0.945 | S. cerevisiae deletion strains, locus YNL222W, strain SSU72, active compounds read low 0.93 | S. cerevisiae deletion strains, locus YOL078W, strain AVO1, active compounds read low 0.939 | S. cerevisiae deletion strains, locus YOR329C, strain SCD5, active compounds read low 0.946 | S. cerevisiae deletion strains, locus YPL209C, strain IPL1, active compounds read low 0.941 | S. cerevisiae deletion strains, locus YPR025C, strain CCL1, active compounds read low 0.937 | S. cerevisiae deletion strains, strain TSCII, active compounds read low 0.94
active: S. cerevisiae deletion strains, locus YDR054C, strain cdc34, active compounds read low 0.613 | S. cerevisiae deletion strains, locus YDR477W, strain SNF1, active compounds read low 0.626 | S. cerevisiae deletion strains, locus YER123W, strain YCK3, active compounds read low 0.423 | S. cerevisiae deletion strains, locus YER133W, strain GLC7, active compounds read low 0.584 | S. cerevisiae deletion strains, locus YGR040W, strain KSS1, active compounds read low 0.617 | S. cerevisiae deletion strains, locus YGR052W, strain FMP48, active compounds read low 0.124 | S. cerevisiae deletion strains, locus YGR092W, strain DBF2, active compounds read low 0.133 | [1] 0.132 | S. cerevisiae deletion strains, locus YHR079C, strain IRE1, active compounds read low 0.22 | S. cerevisiae deletion strains, locus YHR082C, strain KSP1, active compounds read low 0.162 | S. cerevisiae deletion strains, locus YHR205W, strain SCH9, active compounds read low 0.00246 | S. cerevisiae deletion strains, locus YJL095W, strain BCK1, active compounds read low 0.141 | S. cerevisiae deletion strains, locus YJL128C, strain PBS2, active compounds read low 0.132 | S. cerevisiae deletion strains, locus YJL157C, strain FAR1, active compounds read low 0.638 | S. cerevisiae deletion strains, locus YJR066W, strain TOR1 (second series), active compounds read low 0.248 | S. cerevisiae deletion strains, locus YJR066W, strain TOR1, active compounds read low 0.134 | S. cerevisiae deletion strains, locus YKL048C, strain ELM1, active compounds read low 0.623 | S. cerevisiae deletion strains, locus YKL067W, strain YNK1, active compounds read low 0.645 | S. cerevisiae deletion strains, locus YKL101W, strain HSL1, active compounds read low 0.662 | S. cerevisiae deletion strains, locus YLR113W, strain HOG1, active compounds read low 0.21 | S. cerevisiae deletion strains, locus YLR133W, strain CKI1, active compounds read low 0.556 | S. cerevisiae deletion strains, locus YLR403W, strain SFP1, active compounds read low 0.0472 | S. cerevisiae deletion strains, locus YML070W, strain DAK1, active compounds read low 0.521 | S. cerevisiae deletion strains, locus YMR205C, strain PFK2 (second series), active compounds read low 0.584 | S. cerevisiae deletion strains, locus YNL020C, strain ARK1, active compounds read low 0.513 | S. cerevisiae deletion strains, locus YNL183C, strain NPR1, active compounds read low 0.132 | S. cerevisiae deletion strains, locus YNL207W, strain RIO2, active compounds read low 0.571 | S. cerevisiae deletion strains, locus YNL307C, strain MCK1 (second series), active compounds read low 0.295 | S. cerevisiae deletion strains, locus YOL136C, strain PFK27, active compounds read low 0.426 | S. cerevisiae deletion strains, locus YOR061W, strain CKA2, active compounds read low 0.369 | S. cerevisiae deletion strains, locus YOR119C, strain RIO1, active compounds read low 0.448 | S. cerevisiae deletion strains, locus YOR231W, strain MKK1, active compounds read low 0.348 | S. cerevisiae deletion strains, locus YPL031C, strain PHO85, active compounds read low 0.507 | S. cerevisiae deletion strains, locus YPL153C, strain RAD53, active compounds read low 0.581 | S. cerevisiae deletion strains, locus YPL204W, strain HRR25, active compounds read low 0.449 | S. cerevisiae deletion strains, locus YPL256C, strain CLN2, active compounds read low 0.266 | S. cerevisiae deletion strains, locus YPR106W, strain ISR1, active compounds read low 0.584 | S. cerevisiae deletion strains, locus YPR111W, strain DBF20, active compounds read low 0.363 | S. cerevisiae deletion strains, strain NNK1, active compounds read low 0.554

O=C(Oc1ccc(C(F)(F)F)cc1[N+](=O)[O-])c1c(F)cccc1F
active: S. cerevisiae deletion strains, locus YAL013W, strain DEP1, active compounds read low 0.185 | S. cerevisiae deletion strains, locus YBR229C, strain ROT2, active compounds read low 0.178 | S. cerevisiae deletion strains, locus YDL101C, strain DUN1, active compounds read low 0.316 | S. cerevisiae deletion strains, locus YDR150W, strain NUM1, active compounds read low 0.25 | S. cerevisiae deletion strains, locus YEL061C, strain CIN8, active compounds read low 0.235 | S. cerevisiae deletion strains, locus YGR078C, strain PAC10, active compounds read low 0.172 | S. cerevisiae deletion strains, locus YGR229C, strain SMI1, active compounds read low 0.927 | [1] 0.16 | S. cerevisiae deletion strains, locus YHR087W, strain rtc3, active compounds read low 0.133 | S. cerevisiae deletion strains, locus YJL187C, strain SWE1, active compounds read low 0.141 | S. cerevisiae deletion strains, locus YJR043C, strain POL32, active compounds read low 0.424 | S. cerevisiae deletion strains, locus YJR075W, strain HOC1, active compounds read low 0.101 | S. cerevisiae deletion strains, locus YKL190W, strain CNB1, active compounds read low 0.218 | S. cerevisiae deletion strains, locus YLR039C, strain RIC1, active compounds read low 0.286 | S. cerevisiae deletion strains, locus YLR058C, strain SHM2 (second series), active compounds read low 0.15 | S. cerevisiae deletion strains, locus YLR085C, strain ARP6, active compounds read low 0.122 | S. cerevisiae deletion strains, locus YLR262C, strain YPT6, active compounds read low 0.316 | S. cerevisiae deletion strains, locus YML094W, strain GIM5, active compounds read low 0.4 | S. cerevisiae deletion strains, locus YMR219W, strain ESC1, active compounds read low 0.14 | S. cerevisiae deletion strains, locus YMR263W, strain SAP30, active compounds read low 0.169 | S. cerevisiae deletion strains, locus YMR307W, strain GAS1, active compounds read low 0.213 | S. cerevisiae deletion strains, locus YNL153C, strain GIM3, active compounds read low 0.227 | S. cerevisiae deletion strains, locus YNL298W, strain CLA4 (second series), active compounds read low 0.23 | S. cerevisiae deletion strains, locus YNL322C, strain KRE1, active compounds read low 0.577 | S. cerevisiae deletion strains, locus YNR030W, strain Alg12, active compounds read low 0.559 | S. cerevisiae deletion strains, locus YPL055C, strain LGE1, active compounds read low 0.171 | S. cerevisiae deletion strains, locus YPL241C, strain CIN2, active compounds read low 0.685 | S. cerevisiae deletion strains, locus YPR135W, strain CTF4, active compounds read low 0.269 | S. cerevisiae strains, strain wild type, active compounds read low 0.515
